Compound activity: PubChem BioAssay, National Center for Advancing Translational Sciences (NCATS)
Hits are enriched below; roughly 21% of the tested compounds scored in any of these assays.
TDP1 cell noCPT: qHTS for Inhibitors of human tyrosyl-DNA phosphodiesterase 1 (TDP1): qHTS in cells in absence of CPT; DT40 Tdp1-/- hTDP1 cells, no CPT, ATP luminescence, 48 h; Potency, µM (titrated, usually from 46.2 µM), for the others: top-dose activity change, negative = growth inhibition, most hits filed as inhibitors; hit rate 15% among 420,000; also: potency is read from the fitted curve at half-maximal effect; nearly all actives have a fitted effect of over 55% in size
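Compound effects on proliferation are scored in DT40 Tdp1-/-;hTDP1 cells in the absence of CPT. ATP levels (CellTiter-Glo luminescence) are recorded after a ≥48 hr, 37 °C incubation.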
VP16 counter: VP16 counterscreen qHTS for inhibitors of ROR gamma transcriptional activity; AID 2546, 2010; hit rate 3.5% among 310,000; Drosophila S2 Gal4-VP16 UAS-luciferase, luminescence, 20 h; Potency, µM (titrated, usually from 53.6 µM), for inactives: at the top dose activity, negative = inhibition, most hits filed as inhibitors;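 also: Gal4-VP16 expression switched on by copper sulfate through the metallothionein promoter; potency is read from the fitted curve at half-maximal effect; nearly all actives have a fitted effect of over 50% in size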
ELG1 repair inh: qHTS screen for small molecules that inhibit ELG1-dependent DNA repair in human embryonic kidney (HEK293T) cells expressing luciferase-tagged ELG1 | hit rate 2.3% among 330,000 | Potency, µM (doses to about 46.1 µM), inactives show at the highest dose activity change, negative = inhibition, actives largely listed as inhibitors | HEK293T ELG1-luciferase reporter, luminescence, 16 h; DNA damage induced by 5-fluorouridine; also: potency is read from the fitted curve at half-maximal effect; nearly all actives have a fitted effect of over 55% in size
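Reporter activity after DNA damage by 5-fluorouridine is monitored. Compound-treated cells incubate 16 hr at 37 °C, then ONE-Glo is added for 30 min before luminescence reading.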
IL-1B inflam inh: qHTS for Inhibitors of Inflammasome Signaling: IL-1-beta AlphaLISA Primary Screen. activity change, % at 57.5 µM. THP-1 LPS/ATP IL-1B secretion, AlphaLISA, 16 h; hits give low values. hit rate 4.7% among 360,000. AID 743279, 2014; in the data active = activity change below about -50%; inconclusive = mostly about -30% to -49%
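THP-1 cells pretreated 1 hr with compounds (up to 57.5 uM final), then stimulated with LPS (250 ng/mL final) plus ATP (1.25 mM final); secreted IL-1B measured by AlphaLISA after 16 hr, decreased signal indicating inhibition.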
RORgamma inh: qHTS for inhibitors of ROR gamma transcriptional activity. Nuclear receptor ROR-gamma (Mus musculus), P51450. Drosophila S2 Gal4-RORgamma UAS-luciferase reporter, 20 h. Potency, µM (top dose mostly 53.6 µM), for inactives: top-dose activity change, negative = inhibition, usual class: inhibitors. hit rate 5.4% among 310,000; also: potency is read from the fitted curve at half-maximal effect; nearly all actives have a fitted effect of over 60% in size
Target sequence (P51450 whole entry, looked up, the tested form may be a part): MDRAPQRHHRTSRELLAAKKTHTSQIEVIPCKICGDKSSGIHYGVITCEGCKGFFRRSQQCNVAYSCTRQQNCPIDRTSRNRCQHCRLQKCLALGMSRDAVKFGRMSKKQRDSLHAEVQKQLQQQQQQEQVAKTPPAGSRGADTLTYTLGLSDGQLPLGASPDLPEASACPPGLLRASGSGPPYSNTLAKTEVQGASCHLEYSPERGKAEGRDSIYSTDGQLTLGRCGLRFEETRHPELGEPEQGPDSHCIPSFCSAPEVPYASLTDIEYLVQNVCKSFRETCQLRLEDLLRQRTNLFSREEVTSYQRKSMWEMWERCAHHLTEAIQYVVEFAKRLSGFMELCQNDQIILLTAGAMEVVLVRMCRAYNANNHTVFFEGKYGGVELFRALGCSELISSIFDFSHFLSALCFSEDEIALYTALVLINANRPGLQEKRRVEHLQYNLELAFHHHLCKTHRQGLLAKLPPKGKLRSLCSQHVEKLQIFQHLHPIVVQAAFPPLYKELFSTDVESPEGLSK
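Using a luciferase readout, inhibitors were identified by reduced reporter activity in Drosophila cells coexpressing a copper-inducible Gal4–ROR gamma fusion and UAS-driven Photinus luciferase, incubated 20 hr after 700 uM copper sulfate.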
DT40 TDP1 CPT: qHTS for Inhibitors of human tyrosyl-DNA phosphodiesterase 1 (TDP1): qHTS in cells in presence of CPT. chicken DT40 Tdp1-/-;hTDP1 cells + 20 nM CPT, ATP luminescence, 48 h. Potency, µM (top dose mostly 46.2 µM), inactives show at the highest dose activity change, negative = growth inhibition, most hits filed as inhibitors. hit rate 12% among 420,000; also: potency is read from the fitted curve at half-maximal effect; nearly all actives have a fitted effect of over 55% in size
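Chicken DT40 Tdp1-/- cells stably complemented with human TDP1 were seeded at 400 cells/well in medium containing 20 nM camptothecin, exposed to pin-transferred compounds, and grown at 37 °C for at least 48 hr. Viability was read as ATP luminescence.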
The depositor's hits bear a star; ? = inconclusive; . = no result shown; [ ] = remark or other dose. Unless noted, calls follow the shape of the dose curve; as a rule, active = well fitted curve in the direction sought with a large enough effect; inconclusive = small, poorly fitted or top-dose-only effect, or another doubt; inactive = no such curve, though single readings can be large; an effect the other way counts as inactive or inconclusive. % is scaled to controls: 0 for no effect and ±100 for the full control effect.

SMILES	TDP1 cell noCPT	VP16 counter	ELG1 repair inh	IL-1B inflam inh	RORgamma inh	DT40 TDP1 CPT
COCCN(C(=O)COC(=O)C12CC3CC(CC(O)(C3)C1)C2)c1c(N)n(Cc2ccccc2)c(=O)[nH]c1=O	-3%	.	.	2	.	3%
CCOc1ccc(NS(=O)(=O)c2ccc3[nH]cc(C(=O)NCCc4ccccc4)c(=O)c3c2)cc1	-13%	.	.	.	.	-11%
FC(F)(F)c1cccc(NC(=S)NC2CCCC2)c1	?	8.9µM*	-14%	34	5µM*	?
CC(C)CC(NC(=O)NC(CCC(=O)O)C(=O)O)C(=O)O (stereo not drawn)	.	3%	.	.	2%	.
COc1ccc(/C=C(\C#N)C(=O)NCc2cccs2)cc1OC	?	0%	-4%	?	-7%[10 µM]	-4%
Oc1c(CN2CCCCC2)cc(Br)c2cccnc12	5.2µM*	1µM*	?	106	4µM*	5.2µM*
COc1ccc(OC)c(NC(=O)C2(C)CCN2C(=O)CCC2CCCC2)c1 (stereo not drawn)	?	.	.	-4	.	16µM*
O=C(Cn1nc(C(F)(F)F)cc1C1CC1)NCc1ccccc1F	-25%	-13%	-16%	0	-17%	?
Cc1nc2cccnc2n1-c1cccc(C(=O)NCCc2ccc(S(N)(=O)=O)cc2)c1	-6%	.	.	.	.	-3%
O=C(/C=C/c1cccnc1)c1ccc(F)c(F)c1	16µM*	?	?	-75*	?	?
COc1ccc(C2(c3ccc(OC)cc3)NC(=O)N(CC(=O)N(C)C3CCC(C)CC3)C2=O)cc1 (stereo not drawn)	-14%	.	-12%	-56*	.	-27%
O=C(CCN1C(=O)C2C3C=CC(C3)C2C1=O)N1CCN(c2ccccn2)CC1 (stereo not drawn)	-18%	-5%	2%	-6	-18%	2%
CCN(CC)c1ccc(CNc2nc3ccccc3n2CC)cc1	?	5%	10%	-28	-23%	?
COc1ccc(-n2nc3c(N4CCC(C(=O)N5CCC(C)CC5)CC4)nnc(C)c3c2C)cc1	?	-1%	?	?	30%	?
CCN(C(=O)c1cn(CC(C)C)c(=O)c2cc(OC)c(OC)cc12)c1cc(OC)ccc1OC	15µM*	.	.	.	.	13µM*
Cc1ccccc1NC(=O)CSc1nc2ccccc2c2nc(CCn3cncc3C)nn12	-20%	6%	?	-13	0%	0%
CCOC(=O)[C@@H]1[C@H]2COc3ccc(Br)cc3[C@H]2N2C(=O)N(c3ccc(Cl)cc3)C(=O)[C@]12C	9.2µM*	.	-5%	-3	.	?
COc1ccc(C(=O)NCc2ccc3c(c2)CCN3C(C)=O)cc1OC	-13%	.	.	.	.	14%
Cc1ccc(CNC(=O)C2CCC(=O)N2Cc2ccc(C)cc2)cc1 (stereo not drawn)	-1%	2%	-16%	-13	-2%	-18%
O=S(=O)(Cc1cc(NCc2ccccc2)nc(-c2ccccn2)n1)c1ccccc1	4.6µM*	?	?	39	4.5µM*	4.6µM*
O=C(Nc1ccc(F)cc1F)N1CCCN(c2ccc([N+](=O)[O-])cn2)CC1	-12%	0%	?	-3	14%	-2%
N#Cc1ccc(-c2cn3c(n2)SCC3)cc1	-1%	-13%	?	12	0%	-15%
CC(C)=NNC(=O)C1=NNC(=O)C1	-1%	-4%	-10%	8	1%	-6%
CCOc1ccc(-n2ccnc(SCC(=O)NCc3cccc(OC)c3)c2=O)cc1	23µM*	.	?	-11	.	18µM*
